Source: PubChem BioAssay (NCI)
Compounds without any hit were thinned out: in the full panel of roughly 79,000, 15% have a hit. Active and inactive are the calls of the source. Rule as the data show it: active = growth inhibition above about 70%; inactive = the rest.

Key:
[1] = NCI Yeast Anticancer Drug Screen. Data for the rad52 strain (AID 147);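 also: 0% = growth of vehicle-treated control cultures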; conditions: S. cerevisiae rad52 mutant growth inhibition, hits give high values
Method in brief: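 Measured: yeast growth inhibition. System: strain with a defined DNA damage repair alteration. Reference: vehicle-treated control cultures.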

[2] = NCI Yeast Anticancer Drug Screen. Data for the wt1 strain (AID 149);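 also: 0% = growth of vehicle-treated wt1 cultures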; conditions: S. cerevisiae wt1 strain (SPY 50644) growth inhibition, hits give high values
Method in brief: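 wt1 strain grown with compound or vehicle; inhibition taken from the growth difference.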

[3] = NCI Yeast Anticancer Drug Screen. Data for the rad50EPP+ strain (AID 151);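 also: 0% = growth of vehicle-treated control cultures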; conditions: S. cerevisiae rad50 mutant strain, hits give high values
Method in brief: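 One strain with a rad50 alteration (rad50EPP+) was compound-treated, its growth then compared to that of vehicle controls.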

[4] = NCI Yeast Anticancer Drug Screen. Data for the mgt1 strain (AID 153); conditions: S. cerevisiae mgt1 mutant growth inhibition, hits give high values
Method in brief: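 After exposure of the mgt1 yeast mutant to compound, growth was measured and reported as inhibition compared with vehicle controls.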

[5] = NCI Yeast Anticancer Drug Screen. Data for the rad50 strain (AID 155);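 also: 0% = growth of vehicle-only cultures of the same strain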; conditions: S. cerevisiae rad50 strain growth inhibition, hits give high values
Method in brief: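 DNA repair mutant yeast, compound exposure, growth read-out; inhibition is taken relative to vehicle.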

[6] = NCI Yeast Anticancer Drug Screen. Data for the mec2-1 strain (AID 157); conditions: S. cerevisiae mec2-1 strain, hits give high values
Method in brief: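 Test agents were screened against the mec2-1 yeast strain, with defined DNA repair or cell cycle alteration. Growth was scored as inhibition against vehicle-only controls.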

[7] = NCI Yeast Anticancer Drug Screen. Data for the rad14 strain (AID 159);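 also: 0% = growth of vehicle-treated control cultures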; conditions: S. cerevisiae rad14 strain growth inhibition, hits give high values
Method in brief: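 DNA repair-defective yeast, compound-exposed; % growth inhibition derived by comparison with vehicle-treated controls.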

[8] = NCI Yeast Anticancer Drug Screen. Data for the sgs1 mgt1 strain (AID 161);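 also: 0% = growth of cultures given vehicle only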; conditions: S. cerevisiae sgs1 mgt1 strain, hits give high values
Method in brief: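 Inhibition of yeast growth, normalised to vehicle-treated controls, is reported for a strain bearing genetic alterations in DNA damage repair.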

[9] = NCI Yeast Anticancer Drug Screen. Data for the CLN2oe strain (AID 163);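 also: 0% = growth of vehicle-only control cultures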; conditions: S. cerevisiae CLN2oe strain, hits give high values
Method in brief: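 Here, growth inhibition in a cell-cycle-altered yeast strain after compound exposure was quantified against vehicle control growth.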

[10] = NCI Yeast Anticancer Drug Screen. Data for the cln2 rad14 strain (AID 165);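 also: 0% = growth equal to vehicle treated cultures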; conditions: S. cerevisiae cln2 rad14 strain, hits give high values
Method in brief: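 Growth of compound-exposed yeast (cln2 rad14 genotype) measured and expressed as inhibition relative to vehicle.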

[11] = NCI Yeast Anticancer Drug Screen. Data for the bub3 strain (AID 167); conditions: S. cerevisiae bub3 mutant strain, hits give high values
Method in brief: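 In this screen, a yeast mutant lacking normal mitotic checkpoint function is challenged with compound. Relative growth versus vehicle gives the inhibition value.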

[12] = NCI Yeast Anticancer Drug Screen. Data for the mlh1 strain (AID 171);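 also: 0% = growth of vehicle-treated control cultures of the same strain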; conditions: S. cerevisiae mlh1 strain growth inhibition, hits give high values
Method in brief: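 Here the genetically defined yeast mutant is grown with each compound, and the extent to which its growth falls below that of vehicle-exposed cells is reported.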

[13] = NCI Yeast Anticancer Drug Screen. Data for the sgs1 strain (AID 173);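 also: 0% = growth of vehicle-only control cultures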; conditions: S. cerevisiae sgs1 mutant, hits give high values
Method in brief: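 Relative growth inhibition, referenced to vehicle, was determined in a yeast strain with a defined alteration affecting DNA damage repair or cell cycle control after compound exposure.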

[14] = NCI Yeast Anticancer Drug Screen. Data for the mlh1 rad18 strain (AID 175); conditions: S. cerevisiae mlh1 rad18 strain growth inhibition, hits give high values
Method in brief: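 In this whole-cell yeast screen, a strain with altered DNA damage repair is challenged with compound, and its growth is measured against matched vehicle-treated controls.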

[15] = NCI Yeast Anticancer Drug Screen. Data for the rad18 strain (AID 177); conditions: S. cerevisiae rad18 mutant growth inhibition, hits give high values
Method in brief: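 Screen uses a yeast strain with a defined lesion in DNA damage repair; compound effect is read as loss of growth compared to untreated vehicle cultures.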

[16] = NCI Yeast Anticancer Drug Screen. Data for the wt2 strain (AID 169);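 also: 0% = growth of vehicle-treated yeast cultures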; conditions: S. cerevisiae wt2 strain growth inhibition, hits give high values
Method in brief: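 Genetically defined yeast strains from a DNA-repair/cell-cycle panel were used. Compound-exposed yeast growth was measured, and the inhibition was calculated relative to vehicle treatment.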

[17] = at 5.0 µM (retest, dose inferred, filed as 0.5)
[18] = at 50.0 µM (retest, dose inferred, filed as 5.0)

Measured: growth inhibition

CCC#CCCCOC(=O)c1cc([N+](=O)[O-])cc([N+](=O)[O-])c1
active: [1]; at 33.0 µM 81% | [1]; at 100.0 µM 98% | [2]; at 100.0 µM 99% | [3]; at 33.0 µM 92% | [3]; at 100.0 µM 98% | [4]; at 33.0 µM 93% | [4]; at 100.0 µM 99% | [5]; at 33.0 µM 87% | [5]; [18] 97% | [5]; at 50.0 µM 99.2% | [5]; at 100.0 µM 98% | [6]; at 33.0 µM 83% | [6]; [18] 99% | [6]; at 50.0 µM 99.3% | [6]; at 100.0 µM 99% | [7]; at 33.0 µM 79% | [7]; at 100.0 µM 99% | [8]; [18] 99% | [8]; at 50.0 µM 99.6% | [9]; at 100.0 µM 99% | [10]; [18] 94% | [10]; at 50.0 µM 97.7% | [11]; [18] 97% | [11]; at 50.0 µM 99.5% | [11]; at 100.0 µM 98% | [12]; at 33.0 µM 91% | [12]; at 100.0 µM 99% | [13]; at 33.0 µM 98% | [13]; at 100.0 µM 99% | [14]; [18] 99% | [14]; at 50.0 µM 99.2% | [15]; at 33.0 µM 94% | [15]; at 100.0 µM 99%
inactive: [1]; at 1.2 µM -3% | [1]; at 3.7 µM -4% | [1]; at 11.0 µM 2% | [2]; at 1.2 µM -6% | [2]; at 3.7 µM -8% | [2]; at 11.0 µM -10% | [2]; at 33.0 µM 66% | [3]; at 1.2 µM 3% | [3]; at 3.7 µM 21% | [3]; at 11.0 µM 55% | [4]; at 1.2 µM -5% | [4]; at 3.7 µM -8% | [4]; at 11.0 µM -4% | [5]; at 1.2 µM -4% | [5]; at 3.7 µM -6% | [5]; [17] 6% | [5]; at 11.0 µM 0% | [6]; at 1.2 µM -6% | [6]; at 3.7 µM -2% | [6]; [17] 7% | [6]; at 11.0 µM 2% | [7]; at 1.2 µM -5% | [7]; at 3.7 µM -6% | [7]; at 11.0 µM 1% | [8]; [17] 10% | [9]; at 1.2 µM -5% | [9]; at 3.7 µM -11% | [9]; at 11.0 µM -19% | [9]; at 33.0 µM 44% | [10]; [17] -7% | [11]; at 1.2 µM -10% | [11]; at 3.7 µM -7% | [11]; [17] 4% | [11]; at 11.0 µM -6% | [11]; at 33.0 µM 52% | [12]; at 1.2 µM -2% | [12]; at 3.7 µM 0% | [12]; at 11.0 µM 8% | [13]; at 1.2 µM -1% | [13]; at 3.7 µM 3% | [13]; at 11.0 µM 23% | [14]; [17] 13% | [15]; at 1.2 µM -3% | [15]; at 3.7 µM 4% | [15]; at 11.0 µM 20%

CN(C)c1ccc(C(C#N)=C(C#N)C#N)cc1
active: [5]; [18] 70% | [5]; at 50.0 µM 88.2% | [6]; [18] 82% | [6]; at 50.0 µM 89.3% | [8]; at 50.0 µM 73.2% | [11]; [18] 77% | [11]; at 50.0 µM 83.4% | [14]; [18] 76% | [14]; at 50.0 µM 89.6%
inactive: [1]; at 1.2 µM -2% | [1]; at 3.7 µM -1% | [1]; at 11.0 µM 2% | [1]; at 33.0 µM 5% | [1]; at 100.0 µM 49% | [2]; at 1.2 µM -6% | [2]; at 3.7 µM -5% | [2]; at 11.0 µM -6% | [2]; at 33.0 µM -4% | [2]; at 100.0 µM 12% | [3]; at 1.2 µM 1% | [3]; at 3.7 µM 3% | [3]; at 11.0 µM 7% | [3]; at 33.0 µM 15% | [3]; at 100.0 µM 50% | [4]; at 1.2 µM -3% | [4]; at 3.7 µM -2% | [4]; at 11.0 µM -1% | [4]; at 33.0 µM -4% | [4]; at 100.0 µM 10% | [5]; at 1.2 µM -2% | [5]; at 3.7 µM -8% | [5]; [17] -127% | [5]; at 11.0 µM 6% | [5]; at 33.0 µM 11% | [5]; at 100.0 µM 62% | [6]; at 1.2 µM 2% | [6]; at 3.7 µM 2% | [6]; [17] -35% | [6]; at 11.0 µM 9% | [6]; at 33.0 µM 3% | [6]; at 100.0 µM 18% | [7]; at 1.2 µM 3% | [7]; at 3.7 µM 8% | [7]; at 11.0 µM 10% | [7]; at 33.0 µM 11% | [7]; at 100.0 µM 33% | [8]; [17] -47% | [8]; [18] 60% | [10]; [17] -45% | [10]; [18] 6% | [10]; at 50.0 µM 59.5% | [11]; at 1.2 µM -10% | [11]; at 3.7 µM -5% | [11]; [17] -54% | [11]; at 11.0 µM -5% | [11]; at 33.0 µM -7% | [11]; at 100.0 µM 31% | [16]; at 1.2 µM -2% | [16]; at 3.7 µM 0% | [16]; at 11.0 µM -1% | [16]; at 33.0 µM 0% | [16]; at 100.0 µM 7% | [12]; at 1.2 µM 6% | [12]; at 3.7 µM -6% | [12]; at 11.0 µM -3% | [12]; at 33.0 µM -6% | [12]; at 100.0 µM 17% | [13]; at 1.2 µM -1% | [13]; at 3.7 µM -3% | [13]; at 11.0 µM -3% | [13]; at 33.0 µM -2% | [13]; at 100.0 µM 44% | [14]; [17] -108% | [15]; at 1.2 µM 0% | [15]; at 3.7 µM 1% | [15]; at 11.0 µM 5% | [15]; at 33.0 µM 6% | [15]; at 100.0 µM 39%
